As usually defined, the AC50 is the midpoint of the concentration-response curve, whichever way the signal moves.

Molecules are shown by their SMILES. Inconclusive results are not listed. Activity calls are given as the source filed them. Rule for the calls: active = hit-call score of the fitted dose curve at least 0.9, where 1 is the maximum; inconclusive = response in the unintended direction; inactive = score below 0.9.

The assay is described as follows: ACEA_ER_AUC_viability: ACEA Biosciences xCELLigence Real-Time Cell Analysis on Estrogen Receptor Agonism for Viability (AID 2283782).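 Note: continuous compound exposure with impedance area under curve over 80 h; hit means loss of impedance signal meaning reduced cell growth or viability.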 How it is done:
ACEA_ER is a cell-based, single-readout assay that uses T47D, a human breast cell line, with measurements taken at 80 hours after chemical dosing in a 96-well plate, although TO2 (mc0.srcf) used a 384-well plate. Differences in plate size can be ignored given data normalization.ACEA_ER_AUC_viability is one of two assay component(s) measured or calculated from the ACEA_ER assay. It is designed to make measurements of real-time cell-growth kinetics, a form of growth reporter, as detected with electrical impedance signals by Real-Time Cell Electrode Sensor (RT-CES) technology.Data from the assay component ACEA_ER_AUC_viability was analyzed in the positive analysis fitting direction relative to DMSO as the negative control and baseline of activity. Using a type of growth reporter, loss-of-signal activity can be used to understand changes in the viability. Furthermore, this assay endpoint can be referred to as a secondary readout, because this assay has produced multiple assay endpoints where this one serves a viability function. To generalize the intended target to other relatable targets, this assay endpoint is annotated to the cell cycle intended target family, where the subfamily is cytotoxicity.
The xCELLigence system Multi-E-Plate stations were used to measure the time-dependent response to chemicals. Each compound was tested in an eight-point, 1:4 serial dilution series starting at a maximum final concentration of 100 uM. A maximum starting concentration of 0.5% DMSO was present in the 100 uM chemical samples and was diluted along with the test article dilution series. The screen was performed in biological duplicate using two separate, 96-well, E-Plates 96 for each dilution series (n = 2). Positive controls (MG132 and E2) and a negative control (assay media) were tested in quadruplicate on each testing plate. Then, 0.5% and 0.125% DMSO were tested in duplicates in each plate to serve as solvent controls for the 2 highest concentrations of testing compounds: 100 uM and 25 uM. Reference compounds were tested with 8 concentrations with 1:5 serial dilutions. All screening was carried out by ACEA Biosciences, Inc. (San Diego, CA). T-47D cells purchased from ATCC were maintained in RPMI1640 media supplemented with 10% characterized fetal bovine serum (FBS). Before screening, T-47D cells were preconditioned in assay medium: phenol red-free RPMI1640 supplemented with 10% charcoal-stripped FBS. Cells were then detached and seeded in E-Plates 96 in assay medium. After overnight monitoring of growth once every hour, compounds were added to […] cells and remained in the medium until the end of the experiment. Cellular responses were then recorded once every 5 min for the first 5 h, and once every hour for an additional 100 h.
Turning to `CCCCCCCCCCCCCCCCCC(=O)OCC(CC)CCCC` (stereo not given), the result was inactive.

Turning to `O=C[C@H](O)[C@H](O)[C@H](O)CO`, the AC50 was 23.6 µM (active).

Consider `CC(C)C[C@H]1C(=O)N2CCC[C@H]2[C@]2(O)O[C@](NC(=O)[C@@H]3C=C4c5cccc6[nH]c(Br)c(c56)C[C@H]4N(C)C3)(C(C)C)C(=O)N12`, for which the AC50 was 4.31 µM (active).

As to `C=COCCOCCOCCOC=C`, the molecule was classed as inactive.

Consider `O=C(O)CCCCCCCCCCC(=O)O`, for which the AC50 was 37.7 µM (active).

In the case of `O=C1CCc2ccccc2O1`, the AC50 was 38 µM (active).

`CCCCCCCCCCN`: the AC50 was 45.2 µM (active).

`COc1ccc(O)cc1`: the molecule was called inactive.

As to `CCCOCC(C)O` (stereo not given), the result was inactive.

For the molecule `CC(C)(COC(=O)c1ccccc1)COC(=O)c1ccccc1`, the AC50 was 72.8 µM (active).

For the molecule `CCCCCCCCCCCCCC(=O)O`, the molecule was classed as inactive.

Regarding `CC(C)C1CCC(O)CC1` (stereo not given), the molecule was classed as inactive.

`Cc1ccc(C=O)s1`: the AC50 is 50 µM (active).

Regarding `O=C(O)c1ccc(C(=O)O)cc1`, the outcome was inactive.

As for `C=C(C)C1CCC(C)CC1O` (stereo not given), the AC50 was 50 µM (active).

Regarding `CC(=O)C(=O)O`, the AC50 is 78 µM (active).

As for `CC1CCC2CC1C2(C)C` (stereo not given), the outcome was inactive.

Take `OCCN1CCNCC1`: the result was inactive.

Consider `CCCCCCCCCCCCN`, for which the AC50 is 66.3 µM (active).

For the molecule `CCCCO`, the AC50 was 35.2 µM (active).

Turning to `N#Cc1ccccc1`, the molecule was classed as inactive.

For `Nc1ccc(S(=O)(=O)O)c(N)c1`, the call was inactive.

As to `CC(=O)Nc1ccc(C)cc1C`, the molecule was classed as inactive.

For `Cc1cccc(C)c1C`, the AC50 is 26.4 µM (active).

On to `Cc1ccc(O)c(C(C)(C)C)c1`, for which the concentration at half-maximal activity (AC50) is 26.2 µM (active).

Turning to `OC1C(O)C(O)C(O)C(O)C1O` (stereo not given), the molecule was classed as inactive.

For `CSc1nc(NC2CC2)nc(NC(C)(C)C)n1`, the call was inactive.

For `C=C(C)[C@@H]1CCC2=CC(=O)C[C@@H](C)[C@]2(C)C1`, the AC50 is 80.7 µM (active).

With `CC(C)(C)NC(N)=O`, the result was inactive.

For the molecule `C=CC(C)(CCC=C(C)C)OC=O` (stereo not given), the molecule was classed as inactive.

Turning to `CCCC/C=C\CCCCCCCCCC=O`, the AC50 is 91.2 µM (active).

For `CCCCOCCOCCOCCOCCO`, the call was inactive.

With `C=C(C)C(=O)O`, the outcome was inactive.

`CCCCNC(=O)NS(=O)(=O)c1ccc(C)cc1`: the molecule was classed as inactive.

On to `O=C1CCCCCCCCCCCCCCO1`, for which the molecule was classed as inactive.

With `NCCOCCO`, the outcome was inactive.

Turning to `Cc1ccc(C(C)C)cc1O`, the molecule was called inactive.

On to `O=C(O)CCCCCCCC(=O)O`, for which the result was inactive.

For `C=CC(=O)OCCOCCOCC`, the AC50 was 81.2 µM (active).

As for `O=S(=O)(O)NC1CCCCC1`, the AC50 is 50 µM (active).

The values above are taken from PubChem BioAssay (EPA / NIEHS).
